Screens as filed in PubChem BioAssay.
A selection: hits, their analogues and other compounds. The true share with any hit is near 7%.
rCAG RNA binder – binders of r(CAG) RNA repeats, primary screen, biochemical, fluorescence | inhibition, % at 3 µM | actives 1.3% (n = 370,000) | r(CAG) RNA repeat, TO-PRO-1 dye displacement fluorescence | AID 651821, 2012;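 active = inhibition above the plate cutoff, the mean of all test compounds on that plate plus 3 SD, cut at about 35% in these data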;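 also: higher means more dye released from RNA so lower well fluorescence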
KLK7 zymogen act – proKLK7 zymogen activators, primary screen, biochemical, fluorescence intensity; activation, % at 7 µM; AID 652039, 2013; purified proKLK7, EDANS-DABCYL substrate fluorescence; 100% is mature enzyme control, 0% vehicle; Kallikrein-7 (Homo sapiens), P49862; actives 0.9% (n = 370,000);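 active = activation above the mean of all tested compounds plus 3 SD, computed per campaign excluding outliers beyond control limits, cut at about 13% in these data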
ADAM17 inh – ADAM17 inhibitors, primary screen, biochemical, QFRET; AID 720648, 2013; recombinant ADAM17, EDANS/DABCYL FRET peptide cleavage; actives 0.83% (n = 370,000); inhibition, % at 6.95 µM; Disintegrin and metalloproteinase domain-containing protein 17 (Homo sapiens), P78536;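 active = inhibition above the mean of compounds lying between control limits plus 3 SD, set per campaign, cut at about 8.5% in these data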
AHR activator – AHR activators, primary screen, cell-based, luminescence, luciferase reporter, human | Aryl hydrocarbon receptor (Homo sapiens), P35869 | activation, % at 5 µM | actives 2.5% (n = 320,000) | AHR-responsive luciferase reporter cells; in the data active = activation above about 47%
GRIN3A LBD mod – binders of NR3A ligand-binding domain, primary screen, biophysical, differential scanning fluorimetry, uHTS; Glutamate receptor ionotropic, NMDA 3A (GRIN3A) ligand-binding domain; NR3A LBD differential scanning fluorimetry, Tm shift; 0% = protein alone, 100% = glycine-bound protein; Tm shift relative to glycine control, % at 25 µM; actives 2.5% (n = 340,000); AID 1259313, 2017;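 active = melting temperature shift of at least 10% of the positive control shift, at one fixed dose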
ADAM10 inh – human ADAM10 inhibitors, primary screen, biochemical, QFRET, HTS | Disintegrin and metalloproteinase domain-containing protein 10 (Homo sapiens), O14672 | recombinant ADAM10, EDANS/DABCYL FRET peptide cleavage, 3 h | inhibition, % at 7 µM | actives 0.62% (n = 370,000) | AID 720582, 2013;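 active = inhibition above a per-campaign cutoff equal to the mean of compounds falling between control-based bounds plus 3 SD, cut at about 20% in these data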
Target sequence (O14672 214-748 limits assumed): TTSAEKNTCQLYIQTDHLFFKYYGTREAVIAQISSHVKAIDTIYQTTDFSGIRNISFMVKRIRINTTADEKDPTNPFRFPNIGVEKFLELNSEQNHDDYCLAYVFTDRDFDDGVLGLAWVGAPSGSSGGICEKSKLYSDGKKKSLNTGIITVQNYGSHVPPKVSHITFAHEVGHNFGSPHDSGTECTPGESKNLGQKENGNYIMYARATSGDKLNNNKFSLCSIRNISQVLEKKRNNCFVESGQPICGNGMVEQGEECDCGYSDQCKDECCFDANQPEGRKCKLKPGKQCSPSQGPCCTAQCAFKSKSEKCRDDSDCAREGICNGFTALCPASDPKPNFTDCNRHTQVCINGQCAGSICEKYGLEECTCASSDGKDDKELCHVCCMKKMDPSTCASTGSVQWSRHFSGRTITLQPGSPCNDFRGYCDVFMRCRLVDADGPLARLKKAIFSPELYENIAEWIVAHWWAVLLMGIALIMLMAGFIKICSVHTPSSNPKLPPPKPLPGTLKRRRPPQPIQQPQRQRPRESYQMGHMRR
rCAG binder conf – small molecules binding CAG repeat RNA – biochemical, fluorescence, confirmation | AID 652065, 2013 | shares compounds with rCAG RNA binder | actives 70% (n = 4,300) | inhibition, % at 3 µM | r(CAG) RNA repeat, TO-PRO-1 dye displacement fluorescence;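 active = inhibition above a per-plate cutoff, the mean inhibition of sample wells plus 3 SD, cut at about 35% in these data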;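 also: loss of TO-PRO-1 fluorescence as compound displaces dye from 1x1 AA loop RNA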
dCAG dye counter – displacement of TO-PRO-1 from CAG DNA duplex, counter-screen for rCAG RNA repeat binder project, biochemical, fluorescence, TO-PRO-1 dye, d(CAG) DNA oligo; AID 652068, 2013; d(CAG) DNA oligo TO-PRO-1 dye displacement; shares compounds with rCAG RNA binder; inhibition, % at 3 µM; actives 94% (n = 4,300);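 active = inhibition above its plate's cutoff, the mean test-well inhibition plus 3 SD, cut at about 4.8% in these data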;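 also: hits displace the dye from DNA and so lower well fluorescence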
Large screens that a line does not name were inactive (follow-up assays come after a bar, where shown).

COC(=O)c1cc(-c2cccc(OC(F)(F)F)c2)c(=O)n2c1CCC2	none (no result: AHR activator, GRIN3A LBD mod)
Cc1ccc([C@H]2C(C(=O)O)=C[C@@H](C(C)(C)C)N2S(=O)(=O)c2ccc(C)cc2)cc1	rCAG RNA binder 42 | rCAG binder conf inactive | dCAG dye counter 12
C[C@H]1CCCCO[C@@H](CN(C)S(=O)(=O)c2ccc(F)cc2)[C@@H](C)CN([C@@H](C)CO)C(=O)c2cc(NC(=O)Nc3ccc4c(c3)OCO4)ccc2O1	none (no result: AHR activator, GRIN3A LBD mod)
S=c1[nH]nc(-c2ccco2)n1/N=C/c1ccc(Cl)c(Cl)c1	rCAG RNA binder 40.9 | rCAG binder conf 40.2 | dCAG dye counter 10.4
CC(C)NC(=O)c1sc2nc(-c3cccs3)cc(-c3cccs3)c2c1N	none
CCc1ccc(C(=O)/C=C/Nc2ccc(S(=O)(=O)Nc3onc(C)c3C)cc2)cc1	rCAG RNA binder 56.9 | rCAG binder conf 79.1 | dCAG dye counter 36.7
O=C(N/N=C1/CCSC1)c1cc(Br)ccc1O	rCAG RNA binder 41.0 | rCAG binder conf inactive | dCAG dye counter 7.3
O=C(Cc1ccc([N+](=O)[O-])cc1)NNC(=O)c1cccs1	rCAG RNA binder 54.6 | rCAG binder conf inactive | dCAG dye counter inactive
O=C(O)c1cccc(N/N=C/c2cn(-c3ccccc3)nc2-c2cccs2)c1	rCAG RNA binder 48.1, AHR activator 54.0 | rCAG binder conf 75.9 | dCAG dye counter 36.7
COc1cc(/C=N\NC(=O)CN2CCOCC2)ccc1OCC(=O)Nc1ccc(C)c(C)c1	none
Cc1ccc2c(c1)/C(=C/c1ccccc1)C(=O)N2	none
NS(=O)(=O)c1ccc2nc(NC(=O)Nc3ccc(F)cc3)sc2c1	rCAG RNA binder 56.8, GRIN3A LBD mod 23.2 | rCAG binder conf inactive | dCAG dye counter 23.6
CC(C)c1ccccc1NC(=O)COC(=O)CCN1C(=O)/C(=C\C=C\c2ccccc2)SC1=S	none
CN(C)c1ccc(NC(=O)CSc2nc(N)c(C(=O)Nc3ccc(N(C)C)cc3)s2)cc1	none
CSc1ncc(Cl)c(C(=O)C(C#N)c2nc3c(C)cc(C)cc3c(=O)[nH]2)n1 (stereo not given)	rCAG RNA binder 61.5 | rCAG binder conf 80.5 | dCAG dye counter 50.1
CCOC(=O)C1=CCN(S(=O)(=O)c2ccc(C)cc2)C1c1cccc2ccccc12 (stereo not given)	none (no result: AHR activator, GRIN3A LBD mod)
O=C(O)CSc1nc(-c2ccccc2)nc2c1oc1ccccc12	rCAG RNA binder 58.8 | rCAG binder conf 48.5 | dCAG dye counter 13.6
CCCCc1ccc(CC(=O)Nc2cc(S(=O)(=O)N3CCOCC3)ccc2O)cc1	rCAG RNA binder 48 | rCAG binder conf 51 | dCAG dye counter 16
CCCCNC(=O)C[C@H]1C[C@@]2(C(=O)OC)C(=C[C@H](C(C)(C)C)O[C@@H]2C)N(CCc2ccc(OC)c(OC)c2)C1=O	none (no result: AHR activator, GRIN3A LBD mod)
N=C1/C(=C\c2ccc(-c3cccc(C(=O)O)c3)o2)C(=O)N=C2SC=C(c3ccccc3)N12	rCAG RNA binder 86 | rCAG binder conf 91 | dCAG dye counter 70
C/C(=N/NC(=O)CN1CCN(Cc2ccccc2Cl)CC1)c1cccc(O)c1	none (no result: AHR activator, GRIN3A LBD mod)
CN(Cc1ccccc1)S(=O)(=O)c1cccc(C(=O)OCC2CCCCC2)c1	none (no result: AHR activator, GRIN3A LBD mod)
COC(=O)C[C@@H]1C[C@H]2c3cc(NC(=O)Nc4ccccc4F)ccc3O[C@H]2[C@@H](CO)O1	none (no result: AHR activator, GRIN3A LBD mod)
CCOC(=O)C1CCN(CC(=O)c2ccc(O)c(C)c2O)CC1	none
CC(C)=CCc1cc(-c2oc3cc(O)cc(O)c3c(=O)c2O)ccc1O	rCAG RNA binder 44, GRIN3A LBD mod 21 | rCAG binder conf 52 | dCAG dye counter 25
CC(=O)OCCCNc1cc(SCc2ccco2)c2nonc2c1[N+](=O)[O-]	rCAG RNA binder 60 | rCAG binder conf inactive | dCAG dye counter 9.8
CN(C)S(=O)(=O)c1ccc(NC(=O)Cc2ccc(S(=O)(=O)N3CCOCC3)s2)cc1	none
Cn1c(NC(=O)c2ccccc2)nc(Cc2ccccc2)c1Cc1ccccc1	none (no result: AHR activator, GRIN3A LBD mod)
COCCNc1nc(NCc2cccc(OC)c2)c2sc(-c3ccccc3)cc2n1	none (no result: AHR activator, GRIN3A LBD mod)
COc1cc(NC(=O)Nc2nc(C(N)CCc3ccccc3)cs2)cc(OC)c1OC (stereo not given)	rCAG RNA binder 35.4 (no result: AHR activator, GRIN3A LBD mod) | rCAG binder conf inactive | dCAG dye counter inactive
O=C(O)Cn1cc(/C=N/NC(=O)c2cc3cc(Br)ccc3o2)c2ccccc21	rCAG RNA binder 50.3 | rCAG binder conf 55.8 | dCAG dye counter 17.4
Cc1ccc(N=C2S/C(=C\c3cn(CC(=O)O)c4ccccc34)C(=O)N2C)cc1	rCAG RNA binder 76.6 | rCAG binder conf 75.9 | dCAG dye counter 36.1
O=C(c1cnc(N2CCN(c3ncccn3)CC2)c2ccccc12)N1CCN(c2ccccn2)CC1	none
O=C(NC1CCCCN(Cc2ccc(Cl)cc2)C1=O)c1ccc(Cl)cc1Cl (stereo not given)	none (no result: AHR activator, GRIN3A LBD mod)
O=C(CCCSc1ccccc1)Nc1nc(-c2ccco2)c(-c2ccco2)s1	rCAG RNA binder 73.7 | rCAG binder conf inactive | dCAG dye counter 14.3
NC(CCc1ccccc1)c1csc(NC(=O)Nc2cccc(C(F)(F)F)c2)n1 (stereo not given)	rCAG RNA binder 39.8 (no result: AHR activator, GRIN3A LBD mod) | rCAG binder conf inactive | dCAG dye counter inactive
CC(Oc1ccccc1)C(=O)Nc1ccc(S(=O)(=O)Nc2nccs2)cc1 (stereo not given)	none
Cc1ccc([C@@H]2CC(=O)[C@@H]3CN(S(=O)(=O)c4ccc(C)cc4)[C@H](c4ccccc4F)C[C@@H]3N2S(=O)(=O)c2ccc(C)cc2)cc1	none (no result: AHR activator, GRIN3A LBD mod)
CCOC(=O)[C@@]12CCC3=C1N(CCC3)C(=O)[C@H](CC(=O)NCc1ccc(OC)c(OC)c1)C2	none (no result: AHR activator, GRIN3A LBD mod)
Nc1[nH]c(C(=O)c2ccc(Cl)cc2)c(-c2ccc(Br)cc2)c1C(=O)c1c[nH]c2ccc(F)cc12	none (no result: AHR activator, GRIN3A LBD mod)
Cc1ccc(Nc2c([N+](=O)[O-])c(=O)oc3ccccc23)cc1	none
COCCCN1C(=O)[C@H](CC(=O)NCCc2ccccc2OC)[C@]2(C(=O)OC)CCCCC=C12	none (no result: AHR activator, GRIN3A LBD mod)
O=C(O)c1ccc(-n2cccc2/C=N\NC(=O)c2cc3cc(Br)ccc3o2)cc1	rCAG RNA binder 49.7 | rCAG binder conf 46.3 | dCAG dye counter 14.8
